Laboratory results as given in ChEMBL document CHEMBL4513216, “Probing the Open Global Health Chemical Diversity Library for Multistage-Active Starting Points for Next-Generation Antimalarials” (ACS Infect Dis, 2020).
Screen size: about 69,000 compounds; about 8,600 (12%) showed an effect of 50% or more. Shown is part of a subset that was picked to be rich in strong results.

These compounds were tested on Plasmodium berghei (assay: Screen against P. berghei liver stage (PbLuc), transformed with Luciferase, at 10uM). Details: tested at 10 uM.
Type: functional, HepG2

Compound | INHIBITION [%]
COc1cccc(OCc2cc(C(=O)NC[C@H]3CCCN3)n[nH]2)c1 | 25.4
CCc1nc(CN(C(C)=O)C2CCN(CCc3ccccc3)C2)no1 (stereo unspecified) | 19.4
O=S(=O)(C1CC1)N1CCO[C@@H]2CN(Cc3cccs3)C[C@@H]2C1 | -23.4
Cn1ccc2c(C(=O)NCCCS(C)(=O)=O)cccc21 | 9.16
COc1ccccc1C(=O)N1CCOCC1c1c(C)n[nH]c1C (stereo unspecified) | -34.8
Cc1c(C(C)NC(=O)C2CCCCC2)cnn1C (stereo unspecified) | 8.12
CCOC1CCCN(C(=O)c2ccccc2NCc2cccnc2)C1 (stereo unspecified) | 16.8
CCc1nc(CS(=O)(=O)Cc2noc(C3CC3)n2)cs1 | 34
Clc1ccccc1C1(c2ccnc(C3CC3)n2)CCNCC1 | 44.1
CN1CCC(N(C)CCC(=O)N2CCN(Cc3cccc(F)c3)CC2)C1 (stereo unspecified) | -0.991
CCOc1ccnc(N2CCN(C(=O)c3ccc(C#N)cc3)CC2)n1 | 36.1
C[C@@H]1CN(CCOc2ccc(Cl)cc2)CC[C@@]1(O)C1CCOCC1 | -17.8
COc1ccc(F)cc1-n1cnc(CCNC(C)=O)c1 | 35.1
COc1ccc(CNCC2CNc3cc(C)nn3C2)cn1 (stereo unspecified) | -6.185
COc1cc2c(cc1CNCc1cccnc1-n1cccn1)OC(C)C2 (stereo unspecified) | 68.9
O=C(c1ccoc1)N1CC[C@H]2[C@H]1CCN2S(=O)(=O)C1CC1 | 44.8
Cc1cc(C2CCCN(CC(=O)Nc3nc4c(s3)CCC4)C2)n[nH]1 (stereo unspecified) | 75.8
CC(C)c1nc(C2CCCN(C(=O)c3ccc4[nH]nnc4c3)C2)no1 (stereo unspecified) | -6.14
Cc1nc(C)c(CC(=O)NCc2ccccc2F)s1 | 31.3
CCc1nnc2n1CCN(C(C(N)=O)c1ccc(F)cc1)C2 (stereo unspecified) | 1.45
COCCN(Cc1sccc1C)Cc1nccn1CCOC | 16.9
O=C(O)c1cn(CC2CCCN(c3nccc4occc34)C2)nn1 (stereo unspecified) | -2.48

Compound | INHIBITION [%]
Cc1nn(C)c2c(N3CCN(C)CC3)nc(C3CC3)nc12 | 21.5
O=C1COC2(CCN(Cc3ccoc3)CC2)CN1c1ccsc1 | 52.9
Fc1cnc(N2CCCC3(CCN(Cc4nccs4)C3)C2)nc1 (stereo unspecified) | 55.5
Nc1nccc(C2CCCCN2Cc2cccc(F)c2)n1 (stereo unspecified) | 52
CCSCCNC(=O)c1cnc(-c2ccccc2)nc1O | 40.3
Cc1nn(CN(CC2CCOC2)C2CC2)c(=O)c2ccccc12 (stereo unspecified) | 8.86
Cc1cnn(CC2CCCN2Cc2noc(C3CC3)n2)c1 (stereo unspecified) | 37.9
Cc1cc(N2CCN(C(=O)c3cccnc3)CC2)nc(C)n1 | 6.26
CN(Cc1ccc(F)cc1F)Cc1cc2c(cc1Br)OCCO2 | 52.6
CCC12CN3CC(CC)(CN(C1)C3c1[nH]c(=O)[nH]c(=O)c1C)C2=O (stereo unspecified) | 11.1
CNS(=O)(=O)CCCN1CCCCCC1c1ccc(C)o1 (stereo unspecified) | 23.3
COc1ccc(OC)c(C2CCN(c3ccc4cc[nH]c4n3)C2)c1 (stereo unspecified) | 79.2
N[C@@H]1CC[C@H](C(=O)NCc2ccc3nonc3c2)C1 | 0
COCC(=O)N1CCOCC2(CCN(Cc3cccs3)C2)C1 (stereo unspecified) | -13.2
Cc1nnc2n1CCN(CCOc1ccc(C(C)(C)C)cc1)C2 | 13.3
O=C(Nc1cccnc1)C1=NN(c2ccccc2)C(=O)CN1 | -141
CCOc1ccnc(N2CCN(C(=O)c3ccoc3C)CC2)n1 | -13.5
Cc1nn(C)c2nc(N(Cc3nccs3)C3CC3)sc12 | 33.2
Cc1c[nH]c(CN2CCOC(c3ccc(Cl)cc3)C2)c(C)c1=O (stereo unspecified) | 79.3
CCCS(=O)(=O)N1C[C@@H]2CN(Cc3ccoc3)CCO[C@@H]2C1 | -58.9
CCCN1CCN(C(=O)Nc2ccccc2Cl)[C@H]2CS(=O)(=O)C[C@H]21 | -32.9
CC(=O)NCC(=O)N1CCN(CCN(C)C)c2ncccc2C1 | 6.79

Compound | INHIBITION [%]
CC(=O)N1CCC(c2nccnc2-c2ccc(F)cc2)CC1 | 43.6
CC(=O)N1CCc2ccccc2C1CC(=O)NCc1nnc(C)o1 (stereo unspecified) | 61.2
CN(C)Cc1csc(-c2nccn2Cc2ccc(C(=O)O)cc2)c1 | 37.4
O=C(c1cccnc1)N1CCC2(CNS(=O)(=O)c3cnccc3O2)C1 (stereo unspecified) | 37.5
Cc1cnc(NCC(C)(C)N2CCCCC2)nc1 | 23.3
Cc1ccc(CN2CCCC3(COCCN(Cc4c[nH]nn4)C3)C2)s1 (stereo unspecified) | 65.6
CCn1cc(CN(C)S(=O)(=O)c2ccc(Cl)cc2)cn1 | -64.7
Cc1cc(Cc2ccc(F)cc2)cc(C2CCCNC2)n1 (stereo unspecified) | 32.3
Cc1cc(C2CCCN(C(=O)c3c(C)noc3C)C2)n[nH]1 (stereo unspecified) | -2.37
O=c1ccc2c(n1CC1CC1)CCC(NS(=O)(=O)C1CC1)C2 (stereo unspecified) | 14.8
COc1cccc(-n2nnc(C(=O)N3CCC(C(N)=O)CC3)c2C)c1 | 13.115
OC(CN1CCCCCCC1)c1ccc(OC(F)(F)F)cc1 (stereo unspecified) | 19.2
CC(C)C(=O)N1CC[C@H]2N(C)CC[C@@]2(C(=O)Nc2ccccc2)CC1 | 44.8
CC1(C(=O)N2CCOCC2)CN(Cc2ncc[nH]2)CCO1 (stereo unspecified) | 27.8
c1cncc(CN2CCN3C[C@H](Oc4cncnc4)C[C@H]3C2)c1 | 27.6
CC(C)c1ncncc1C(=O)N1CCCN(Cc2ccccc2)CC1 | 14.1
CCc1noc(CN(CC(=O)N2CCCCC2)c2ccc(C)cc2)n1 | 50.1
c1ccc2ncc(CC3CCNC3)cc2c1 (stereo unspecified) | 35
O=C(NCCC(=O)N1CCCc2ccccc21)c1cc(F)cc(F)c1 | -19.9
c1ccc(CCCN2CCN(CCn3cncn3)CC2)cc1 | 15.1
COCC(=O)N1CCCC(COc2ccccc2C)C1 (stereo unspecified) | -4.37
O=C(Cn1c(=O)[nH]c2cn(-c3ccccc3)c(=O)n21)Nc1ccccc1 | 23.2

Compound | INHIBITION [%]
Cc1nn(C)c(C)c1C1CCCN1C(=O)CCc1ccco1 (stereo unspecified) | -37.7
CN1CC[C@H](c2nnc(Cc3c[nH]c4ccccc34)o2)C1 | 24.9
CC(c1ccccc1)N(C)C(=O)Cn1cc(NC(=O)C(C)(C)C)cn1 (stereo unspecified) | -41.1
NC(=O)c1ccc(CNC(=O)Nc2cn[nH]c2)cc1 | 72.9
COCCN1CC(=O)c2sc(NC(C)C)nc2C1 | 39.7
O=C(c1ccccc1F)N1CCC2(CC1)CC(N1CCCC1)CO2 (stereo unspecified) | 44.8
CC(=O)NCC(=O)N1CCn2cc(CN3CCN(C)CC3)nc2C1 | 43.5
COc1cc(F)c(CN2CC[C@@](O)(C3CC3)[C@H](C)C2)cc1OC | -39.2
CCSc1ccc(C(C)NC(=O)CCS(C)(=O)=O)cc1 (stereo unspecified) | 2.91
c1cc(C2CCN(c3cncnc3)CC2)ccn1 | 39.6
COCCOc1ccccc1CNCc1c(C)nn(C)c1N(C)C | -2.44
Cn1cc(CN2CCCCC2c2ccc(-c3cccc(Cl)c3)nc2)cn1 (stereo unspecified) | 57.3
OC1CCN(c2ccc(CNc3nc4ccccc4s3)cc2F)CC1 | 59.4
CCN(Cc1ccccn1)C1CCN(c2ccccc2)C1=O (stereo unspecified) | -31.1
CCS(=O)(=O)CCSc1cccc(C#N)c1 | 7.43
c1cnnc(N2CCCC2CNCc2nc(-c3ccco3)no2)c1 (stereo unspecified) | 30.42
Cc1cccc(N2CC[C@@H]3[C@@H](CO[C@H]3CNS(C)(=O)=O)C2)n1 | -39.4
N#Cc1ccc(CNC2CCN(CCc3ccncc3)CC2)cc1 | 51.1
CCN1CCN(C)C(=O)C12CCN(Cc1ccsc1)CC2 | -9.74
Cc1ccc(CN2CC[C@@H](NC(=O)c3cccnc3)[C@H](O)C2)s1 | -10.9
CCc1cc(C(=O)N2CCCC2c2nc(C)c(F)c(O)n2)on1 (stereo unspecified) | 53
COc1ncnc(N)c1CNCCOc1ccccc1Cl | 21.3

Compound | INHIBITION [%]
CNC(=O)CN1CCOCC2(CCCN(Cc3ccoc3)C2)C1 (stereo unspecified) | -2.35
NC(=O)[C@@H]1CCCN1C(=O)c1cn(C/C=C/c2ccccc2)nn1 | 57.1
COc1ccc(-c2ccoc2)cc1CNC1CCCC1 | 61.9
CCN(CC1CN(Cc2ncc(C)o2)CCO1)c1cccnn1 (stereo unspecified) | -17.4
CCC(NC(=O)C1CCN(S(C)(=O)=O)CC1)c1ccc(C)c(C)c1 (stereo unspecified) | 58.5
Cc1cccc(-c2ccc(C(=O)NCC3CCCOC3)c(=O)[nH]2)c1 (stereo unspecified) | -24.2
c1ccc(CCN2CCCC2c2ccnc(Nc3cnccn3)n2)cc1 (stereo unspecified) | 25.8
CCCc1nc(CN2CCN(Cc3noc(CCC)n3)CC2)no1 | 17.7
CCN(CC)Cc1cn2c(n1)CN(Cc1c(C)noc1C)CC2 | 16.6
CC(C)(C)C(=O)N1CCC(c2noc(C3CCC(=O)N3)n2)CC1 (stereo unspecified) | -17.9
CN(CCCc1cnn(C)c1)C(=O)C1CCC(=O)N(C2CCCC2)C1 (stereo unspecified) | -7.85
Cc1cnc(NC(=O)N2CCCC2)s1 | -1.58
c1cnc(-c2cnc(N3CCCCC3)nc2C2CCCO2)cn1 (stereo unspecified) | -14.1
COc1ccnc(N2CCN(Cc3ncc(C(C)(C)C)o3)CC2)n1 | 9.76
Cc1c(Cl)cccc1NC(=O)N1CCN(Cc2ccccn2)CC1 | 64.3
CN(C)[C@H]1CCCCN(C(=O)COCc2nc3cc(F)ccc3[nH]2)C1 | 51.3
CC(=O)N1CCCN(C(=O)NCCOc2ccc3c(c2)CCC3)CC1 | 35.15
CC(C)(NS(C)(=O)=O)c1nc(-c2cccc(Cl)c2)no1 | -4.83
